Measured values reported in PubChem BioAssay (NCATS).
Results filed as inconclusive are left out. The source made the active and inactive calls. Unless noted, calls come from the whole dose curve; as a rule, active = well fitted curve in either direction with a large enough effect (not every such curve was filed as active); inconclusive = small, poorly fitted or top-dose-only effect, or another doubt; inactive = flat fitted curve, though single readings scatter. Residues, ends and D or L forms follow the SMILES beside them.

Experiments:
[1] = target: Lysosomal acid glucosylceramidase (Homo sapiens) (UniProt P04062); experiment: Glucocerebrosidase-p2 (AID 348; in the data active = potency below about 10 µM; note: potency is the fitted concentration of half-maximal effect); conditions: purified GBA, blue fluorogenic substrate, 40 min
Procedure, shortened: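 Normal human glucocerebrosidase (0.2 nM) with blue fluorogenic substrate (80 uM final) in citrate/phosphate pH 5.9 with 10mM sodium taurocholate, 0.01% tween-20; 40 min RT, NaOH/glycine stop; fluorescence Ex 365/Em 440; AC50 from a titration from 0.6 nM upwards.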

[2] = AP1 Signaling Pathway (AID 357); conditions: ME-180 AP-1-bla reporter, EGF-induced, beta-lactamase ratio, 5 h; at 7.69 µM (top of the series) unless noted;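 note: ME-180 reporter cells stimulated with EGF at its EC50 level; % is set by controls: 0 for no effect and ±100 for the full control effect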
Procedure, shortened: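 Cells are seeded overnight, exposed to compound titrations and an EC50 level of EGF for 5 hours at 37 °C, then loaded with CCF4 dye for 2.5 hours. Beta-lactamase activity under the AP-1 element is read as a blue/green ratio.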

[3] = NFAT Signaling Pathway (AID 444); conditions: Jurkat NFAT-bla M1, carbachol, beta-lactamase ratio, 5 h; at 7.69 µM (top of the series) unless noted;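 note: carbachol stimulus at about its EC50 of 1 µM final; % is set by controls: 0 for no effect and ±100 for the full control effect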
Procedure, shortened: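 Jurkat cells carrying an NFAT-driven β-lactamase reporter and co-transfected muscarinic M1 receptor were treated with compound plus carbachol (1 uM final, an EC50 level) for 5 h at 37 °C. CCF4 loading followed for 1 h at RT; 460/530 nm ratio gave %activity.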

[4] = Stat Signaling Pathway (AID 446); conditions: ME-180 (cervical carcinoma) SIE beta-lactamase reporter, IL-6 stimulated, 5 h; at 7.69 µM (top of the series) unless noted;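 note: ME-180 cervical cancer cells given 40 pM IL-6 alongside compound; SIE-controlled beta-lactamase reporter measured as 460/530 nm FRET emission ratio; % is set by controls: 0 for no effect and ±100 for the full control effect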
Procedure, shortened: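 Emission at 460 and 530 nm (excitation 405 nm) reports SIE-controlled beta-lactamase in ME-180 cells. Cells received compound with 40 pM IL-6 for 5 hrs at 37 C; data scaled between 300 pM IL-6 and 125 nM JAK-inhibitor controls.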

[5] = target: Glucocorticoid receptor (Homo sapiens) (UniProt P04150); experiment: GR-GFP Redistribution (AID 450;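 active = compounds whose dose series gives a full or clear partial fitted curve of increased nuclear translocation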; note: potency is the fitted concentration of half-maximal effect); conditions: U2OS GR-GFP nuclear translocation, laser cytometry, 2 h
[6] = target: Glucocorticoid receptor (Homo sapiens) (UniProt P04150); experiment: GR-EFC Redistribution (AID 451; calls by dose curve; note: potency is the fitted concentration of half-maximal effect); conditions: CHO-K1 GR-EFC translocation, beta-gal luminescence, 2 h
Procedure, shortened: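 CHO-K1 cells stably expressing nuclear-localized β-gal enzyme acceptor and GR fused C-terminally to the enzyme donor fragment; ligand-driven nuclear translocation restores β-gal by complementation. Compounds titrated up to 46 uM final, 2 h at 37 °C; luminescence read.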

[7] = target: Mitogen-activated protein kinase 10 (Mus musculus) (UniProt Q61831); experiment: JNK3 AlphaScreen Assay (AID 530); conditions: JNK3 lysate, c-Jun phosphorylation; series mostly up to 11.4 µM;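 note: kinase came from lysate of stimulated human HepG2 cells; signal reports phosphorylation of biotinylated GST-cJun 1-79 at Ser73 with 10 µM ATP; % is set by controls: 0 for no effect and ±100 for the full control effect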
Procedure, shortened: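 Biotinylated GST-cJun(1-79) served as substrate for JNK3 in HepG2 lysates stimulated with IL-1beta and TNF-alpha. ATP was 10 uM final, pH 7.6. Ser73 phosphorylation was quantified by AlphaScreen (680 nm excitation).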

[8] = target: 3',5'-cyclic-AMP phosphodiesterase 4B (Homo sapiens) (UniProt Q07343); experiment: qHTS Assay for Inhibitors of PDE-IV (AID 607; active = well fitted activation curve with a large enough effect in the main read-out, with a control signal flat, not every such curve was filed as active; note: % of control where 0% means no effect); conditions: HEK293 ACTOne CNG channel cells, membrane potential fluorescence; series mostly up to 22.9 µM
Procedure, shortened: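 The readout is membrane depolarisation from a cAMP-sensing CNG channel, detected with a potential dye at ex 535/em 590. Cells were HEK293-derived (endogenous PDE-IV) at 1000 cells/well, titrated up to 22.9 uM final.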

Sequence of Lysosomal acid glucosylceramidase (Homo sapiens) (P04062 whole entry, looked up): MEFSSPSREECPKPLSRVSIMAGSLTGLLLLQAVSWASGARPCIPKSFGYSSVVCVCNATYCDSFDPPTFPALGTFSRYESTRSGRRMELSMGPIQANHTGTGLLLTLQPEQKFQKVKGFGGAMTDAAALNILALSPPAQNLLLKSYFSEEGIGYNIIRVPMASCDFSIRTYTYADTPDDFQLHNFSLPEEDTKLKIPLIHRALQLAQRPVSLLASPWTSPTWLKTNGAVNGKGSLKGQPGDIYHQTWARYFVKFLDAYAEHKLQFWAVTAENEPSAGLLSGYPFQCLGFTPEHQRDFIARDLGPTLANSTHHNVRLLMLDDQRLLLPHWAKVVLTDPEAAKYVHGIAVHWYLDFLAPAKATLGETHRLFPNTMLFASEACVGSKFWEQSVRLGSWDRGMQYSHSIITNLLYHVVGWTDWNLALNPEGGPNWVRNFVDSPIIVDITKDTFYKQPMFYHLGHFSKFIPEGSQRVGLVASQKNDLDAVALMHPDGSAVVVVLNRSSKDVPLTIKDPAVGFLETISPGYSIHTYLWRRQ
Sequence of Glucocorticoid receptor (Homo sapiens) (P04150 whole entry, looked up, the tested form may be a part): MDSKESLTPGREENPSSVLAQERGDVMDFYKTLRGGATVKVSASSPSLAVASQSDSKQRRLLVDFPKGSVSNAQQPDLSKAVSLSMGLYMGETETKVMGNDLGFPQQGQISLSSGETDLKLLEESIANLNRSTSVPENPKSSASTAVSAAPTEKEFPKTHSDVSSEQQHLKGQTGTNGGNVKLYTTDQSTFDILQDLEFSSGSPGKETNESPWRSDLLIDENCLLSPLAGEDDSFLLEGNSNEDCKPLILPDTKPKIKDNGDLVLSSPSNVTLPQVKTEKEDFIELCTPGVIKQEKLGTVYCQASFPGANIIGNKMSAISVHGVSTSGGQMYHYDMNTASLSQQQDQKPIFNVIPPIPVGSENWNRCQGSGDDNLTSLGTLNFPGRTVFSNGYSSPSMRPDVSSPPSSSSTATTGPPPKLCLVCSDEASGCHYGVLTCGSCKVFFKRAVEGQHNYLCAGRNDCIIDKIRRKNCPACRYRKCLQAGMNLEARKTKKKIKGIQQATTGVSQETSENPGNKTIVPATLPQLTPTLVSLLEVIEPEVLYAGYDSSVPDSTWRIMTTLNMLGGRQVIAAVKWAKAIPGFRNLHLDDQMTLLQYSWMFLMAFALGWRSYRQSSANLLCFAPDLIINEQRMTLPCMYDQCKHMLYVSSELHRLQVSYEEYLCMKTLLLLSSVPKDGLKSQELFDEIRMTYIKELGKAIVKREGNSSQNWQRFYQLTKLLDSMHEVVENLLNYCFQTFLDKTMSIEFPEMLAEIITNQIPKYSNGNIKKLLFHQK
Sequence of 3',5'-cyclic-AMP phosphodiesterase 4B (Homo sapiens) (Q07343 whole entry, looked up): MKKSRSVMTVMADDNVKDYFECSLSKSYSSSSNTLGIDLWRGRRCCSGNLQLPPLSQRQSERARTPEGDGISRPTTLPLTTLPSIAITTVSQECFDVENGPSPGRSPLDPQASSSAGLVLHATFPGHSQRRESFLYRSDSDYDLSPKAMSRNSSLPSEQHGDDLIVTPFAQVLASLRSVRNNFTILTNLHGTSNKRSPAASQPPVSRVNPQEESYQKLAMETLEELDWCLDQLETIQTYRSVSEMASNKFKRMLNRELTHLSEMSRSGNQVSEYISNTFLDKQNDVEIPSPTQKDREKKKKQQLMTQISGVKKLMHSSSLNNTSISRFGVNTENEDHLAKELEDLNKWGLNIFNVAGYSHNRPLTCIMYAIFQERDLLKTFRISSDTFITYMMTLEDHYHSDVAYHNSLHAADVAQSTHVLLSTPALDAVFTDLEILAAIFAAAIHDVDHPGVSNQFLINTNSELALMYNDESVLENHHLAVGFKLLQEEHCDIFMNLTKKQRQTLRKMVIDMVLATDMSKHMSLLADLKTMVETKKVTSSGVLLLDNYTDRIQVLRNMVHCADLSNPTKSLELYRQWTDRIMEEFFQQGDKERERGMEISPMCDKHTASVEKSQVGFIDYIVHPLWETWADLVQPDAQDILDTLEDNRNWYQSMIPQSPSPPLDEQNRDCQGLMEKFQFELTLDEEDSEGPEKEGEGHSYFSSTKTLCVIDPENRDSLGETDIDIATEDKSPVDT

CC1(C)CCC(=O)N[C@H]1CC(=O)C[C@H]1NC(=O)CCC1(C)C
inactive: Potency [1] > 11.4 µM | activity change, negative = inhibition [2] -7.26% | activity change, negative = inhibition [3] 13% | activity, negative = inhibition [4] 3.06% | Potency [5] > 46 µM | Potency [6] > 9.22 µM | Potency [7] | Potency [8]

O=C(O)c1nnsc1-c1ccc(-c2snnc2C(=O)O)cc1
inactive: Potency [1] > 11.4 µM | activity change, negative = inhibition [2] -0.0507% | activity change, negative = inhibition [3] 18.7% | activity, negative = inhibition [4] -0.666% | Potency [5] > 46 µM | Potency [6] > 9.22 µM | Potency [7] | Potency [8]

CCN(CC(=O)O)C(=O)c1cccnc1
inactive: Potency [1] > 11.4 µM | activity change, negative = inhibition [2] -4.46% | activity change, negative = inhibition [3] 5.05% | activity, negative = inhibition [4] -6.57% | Potency [5] > 46 µM | Potency [6] > 9.22 µM | Potency [7] | Potency [8]

C[N+](C)(N)Cc1nc(-c2ccc(Cl)cc2)no1
inactive: Potency [1] > 11.4 µM | activity change, negative = inhibition [2] 3.76% | activity change, negative = inhibition [3] -6.01% | activity, negative = inhibition [4] 4.26% | Potency [5] > 46 µM | Potency [6] > 9.22 µM | Potency [7] | Potency [8]

O=C(O)c1ccc(C(=O)O)c(C(=O)Nc2ccc3c(c2)Cc2ccccc2-3)c1
inactive: Potency [1] > 11.4 µM | activity change, negative = inhibition [2] 5.18% | activity change, negative = inhibition [3] 4.14% | activity, negative = inhibition [4] -0.756% | Potency [5] > 46 µM | Potency [6] > 9.22 µM | Potency [7] | Potency [8]

CN(C)Cc1nsc(N(C)C)n1
inactive: Potency [1] > 11.4 µM | activity change, negative = inhibition [2] 6.96% | activity change, negative = inhibition [3] 0.0247% | activity, negative = inhibition [4] 11.1% | Potency [5] > 46 µM | Potency [6] > 9.22 µM | Potency [7] | Potency [8]

O=C(Nc1c[nH]c(=O)[nH]c1=O)Oc1ccccc1
inactive: Potency [1] > 11.4 µM | activity change, negative = inhibition [2] 1.22% | activity change, negative = inhibition [3] 2.28% | activity, negative = inhibition [4] -1.82% | Potency [5] > 46 µM | Potency [6] > 9.22 µM | Potency [7] | Potency [8]

O=C(O)c1ccc(NCc2nc3cc4ccccc4cc3[nH]2)cc1
inactive: Potency [1] > 11.4 µM | activity change, negative = inhibition [2] -5.67% | activity change, negative = inhibition [3] 14.2% | activity, negative = inhibition [4] -2.42% | Potency [5] > 46 µM | Potency [6] > 9.22 µM | Potency [7] | Potency [8]

Nc1nc2nc3c(nc2c(=O)[nH]1)CN(c1ccc(C(=O)O)cc1)C3=O
inactive: Potency [1] > 11.4 µM | activity change, negative = inhibition [2] -9.73% | activity change, negative = inhibition [3] 13.8% | activity, negative = inhibition [4] -8.98% | Potency [5] > 46 µM | Potency [6] > 9.22 µM | Potency [7] | Potency [8]

O=C(O)CSc1ccc(N=C=S)cc1
inactive: Potency [1] > 11.4 µM | activity change, negative = inhibition [2] 7.13% | activity change, negative = inhibition [3] 27.9% | activity, negative = inhibition [4] 5.22% | Potency [5] > 46 µM | Potency [6] > 9.22 µM | Potency [7] | Potency [8]

COc1ccc2c(c1)CCc1c(-c3noc4c3CCc3cc(OC)ccc3-4)noc1-2
inactive: Potency [1] > 11.4 µM | activity change, negative = inhibition [2] -10.7% | activity change, negative = inhibition [3] -3.27% | activity, negative = inhibition [4] 2.75% | Potency [5] > 46 µM | Potency [6] > 9.22 µM | Potency [7] | Potency [8]

Clc1ccc(CSc2ncnc3c2ncn3[C@@H]2CCCCO2)cc1
inactive: Potency [1] > 11.4 µM | activity change, negative = inhibition [2] -8.23% | activity change, negative = inhibition [3] 12.9% | activity, negative = inhibition [4] -14.7% | Potency [5] > 46 µM | Potency [6] > 9.22 µM | Potency [7] | Potency [8]

Cc1cc2ncn(CC(=O)O)c2cc1C
inactive: Potency [1] > 11.4 µM | activity change, negative = inhibition [2] -4.54% | activity change, negative = inhibition [3] 1.45% | activity, negative = inhibition [4] 8.76% | Potency [5] > 46 µM | Potency [6] > 9.22 µM | Potency [7] | Potency [8]

CC(C)(SCc1ccccc1)[C@H](N)C(=O)O
inactive: Potency [1] > 11.4 µM | activity change, negative = inhibition [2] 0.115% | activity change, negative = inhibition [3] 12.4% | activity, negative = inhibition [4] 5.95% | Potency [5] > 46 µM | Potency [6] > 9.22 µM | Potency [7] | Potency [8]

CC(C)(C)n1nc(C2CC2)cc1NC(=O)Nc1ccc(Cl)cc1
inactive: Potency [1] > 11.4 µM | activity change, negative = inhibition [2] -5.76% | activity change, negative = inhibition [3] 8.66% | activity, negative = inhibition [4] -5.8% | Potency [5] > 46 µM | Potency [6] > 9.22 µM | Potency [7] | Potency [8]

O=c1c2ccccc2c2ccccc2c(=O)n1-c1cc2c3ccccc3ccc2c2ccccc12
inactive: Potency [1] > 11.4 µM | activity change, negative = inhibition [2] 13.5% | activity change, negative = inhibition [3] 2.31% | activity, negative = inhibition [4] -7.32% | Potency [5] > 46 µM | Potency [6] > 9.22 µM | Potency [7] | Potency [8]

O=c1oc2ccccc2c(O)c1/C=N/c1nc(-c2ccc(O)c(O)c2)cs1
inactive: Potency [1] > 11.4 µM | activity change, negative = inhibition [2] -3.14% | activity change, negative = inhibition [3] 27.7% | activity, negative = inhibition [4] -11.7% | Potency [5] > 46 µM | Potency [6] > 9.22 µM | Potency [7] | Potency [8]

CC(C)CCNc1ncnc2[nH]ncc12
inactive: Potency [1] > 11.4 µM | activity change, negative = inhibition [2] 6.28% | activity change, negative = inhibition [3] -25.7% | activity, negative = inhibition [4] -5.65% | Potency [5] > 46 µM | Potency [6] > 9.22 µM | Potency [7] | Potency [8]

CC1(C)CC(=O)C(C(c2cccc(O)c2O)C2C(=O)CC(C)(C)CC2=O)C(=O)C1
inactive: Potency [1] > 11.4 µM | activity change, negative = inhibition [2] -0.68% | activity change, negative = inhibition [3] 2.55% | activity, negative = inhibition [4] 1.05% | Potency [5] > 46 µM | Potency [6] > 9.22 µM | Potency [7] | Potency [8]

O=C(O)c1cc(C(=O)O)cc(N2C(=O)c3ccccc3C2=O)c1
inactive: Potency [1] > 11.4 µM | activity change, negative = inhibition [2] 4.16% | activity change, negative = inhibition [3] 6.56% | activity, negative = inhibition [4] -2.79% | Potency [5] > 46 µM | Potency [6] > 9.22 µM | Potency [7] | Potency [8]

CNC[C@@H](SC)c1ccc(O)c(O)c1
inactive: Potency [1] > 11.4 µM | activity change, negative = inhibition [2] 1.24% | activity change, negative = inhibition [3] 7.41% | activity, negative = inhibition [4] 21% | Potency [5] > 46 µM | Potency [6] > 9.22 µM | Potency [7] | Potency [8]

CC(=O)c1ccc(O)c(CN(C2CCCCC2)C2CCCCC2)c1O
inactive: Potency [1] > 11.4 µM | activity change, negative = inhibition [2] -2.68% | activity change, negative = inhibition [3] 16% | activity, negative = inhibition [4] -1.55% | Potency [5] > 46 µM | Potency [6] > 9.22 µM | Potency [7] | Potency [8]

NC1(C(=O)NC2(C(=O)O)CCCC2)CCCC1 (HELM PEPTIDE1{[NC1(C(=O)[*:2])CCCC1].[O=C(O)C1(N[*:1])CCCC1]}$$$$V2.0)
inactive: Potency [1] > 11.4 µM | activity change, negative = inhibition [2] 2.4% | activity change, negative = inhibition [3] -2.57% | activity, negative = inhibition [4] 8.97% | Potency [5] > 46 µM | Potency [6] > 9.22 µM | Potency [7] | Potency [8]

CN1CCN(c2ccc3nc(-c4ccc5nc(-c6ccc(O)cc6)[nH]c5c4)[nH]c3c2)CC1
inactive: Potency [1] > 11.4 µM | activity change, negative = inhibition [2] -22.4% | activity change, negative = inhibition [3] -8.32% | activity, negative = inhibition [4] 23.8% | Potency [5] > 46 µM | Potency [6] > 9.22 µM | Potency [7] | Potency [8]

C[C@@H](CCC(=O)O)C(=O)O
inactive: Potency [1] > 11.4 µM | activity change, negative = inhibition [2] 3.57% | activity change, negative = inhibition [3] 5.4% | activity, negative = inhibition [4] 0.834% | Potency [5] > 46 µM | Potency [6] > 9.22 µM | Potency [7] | Potency [8]
